This assay deals with T1, VENTX (Homo sapiens, UniProt O95231 78-163, R121Q).
T1 sequence: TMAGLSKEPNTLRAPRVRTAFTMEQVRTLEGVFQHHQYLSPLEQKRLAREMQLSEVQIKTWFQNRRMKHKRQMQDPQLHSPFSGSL
Briefly: PBM; 200 nM protein, PBS. Conditions: dsDNA, one strand shown.
With GCGGGTCC, the binding signal is 8.12 upbm affinity estimate (log intensity, higher = more binding, comparable within an allelic series).

For CGTCCAGC, the binding signal is 8.04 upbm affinity estimate (log intensity, higher = more binding, comparable within an allelic series).

With GCCCATTA, the binding signal is 12.1 upbm affinity estimate (log intensity, higher = more binding, comparable within an allelic series).

Consider CACTGGGG, for which the binding signal is 7.92 upbm affinity estimate (log intensity, higher = more binding, comparable within an allelic series).

GGCCATTA: the binding signal was 11.6 upbm affinity estimate (log intensity, higher = more binding, comparable within an allelic series).

In the case of AATAACAC, the binding signal is 9.57 upbm affinity estimate (log intensity, higher = more binding, comparable within an allelic series).

As to CTCGGACC, the binding signal was 8.07 upbm affinity estimate (log intensity, higher = more binding, comparable within an allelic series).

Turning to CAGGGCCC, the binding signal is 8.07 upbm affinity estimate (log intensity, higher = more binding, comparable within an allelic series).

In the case of TAATGGGA, the binding signal was 11.5 upbm affinity estimate (log intensity, higher = more binding, comparable within an allelic series).

In the case of CCGAGTCC, the binding signal is 8.15 upbm affinity estimate (log intensity, higher = more binding, comparable within an allelic series).

Turning to GCCGGCAC, the binding signal is 7.98 upbm affinity estimate (log intensity, higher = more binding, comparable within an allelic series).

Take CCGGGTGC: the binding signal is 8.11 upbm affinity estimate (log intensity, higher = more binding, comparable within an allelic series).

On to CTGGCGCA, for which the binding signal was 8.11 upbm affinity estimate (log intensity, higher = more binding, comparable within an allelic series).

Consider CGCCTGCC, for which the binding signal is 8.19 upbm affinity estimate (log intensity, higher = more binding, comparable within an allelic series).

As to AATCCATT, the binding signal is 10.1 upbm affinity estimate (log intensity, higher = more binding, comparable within an allelic series).

For GTTAATAA, the binding signal was 10.8 upbm affinity estimate (log intensity, higher = more binding, comparable within an allelic series).

As to CCGAATTA, the binding signal was 10.1 upbm affinity estimate (log intensity, higher = more binding, comparable within an allelic series).

Regarding CGTCGACG, the binding signal is 7.98 upbm affinity estimate (log intensity, higher = more binding, comparable within an allelic series).

Take CGGCCCCA: the binding signal is 8.18 upbm affinity estimate (log intensity, higher = more binding, comparable within an allelic series).

Take ACCAATCA: the binding signal was 9.98 upbm affinity estimate (log intensity, higher = more binding, comparable within an allelic series).

As for AGGGGGCG, the binding signal was 8.25 upbm affinity estimate (log intensity, higher = more binding, comparable within an allelic series).

Take AACGATTA: the binding signal was 11.2 upbm affinity estimate (log intensity, higher = more binding, comparable within an allelic series).

For the sequence CCCCTCAG, the binding signal was 8.25 upbm affinity estimate (log intensity, higher = more binding, comparable within an allelic series).

As for CGGCCCCC, the binding signal is 8.06 upbm affinity estimate (log intensity, higher = more binding, comparable within an allelic series).

In the case of GCCAACCC, the binding signal is 8.11 upbm affinity estimate (log intensity, higher = more binding, comparable within an allelic series).

For AGCGATTA, the binding signal is 11.2 upbm affinity estimate (log intensity, higher = more binding, comparable within an allelic series).

With AATGTATC, the binding signal is 9.76 upbm affinity estimate (log intensity, higher = more binding, comparable within an allelic series).

Regarding CCGAGGGC, the binding signal is 7.98 upbm affinity estimate (log intensity, higher = more binding, comparable within an allelic series).

Turning to GAGTTCCC, the binding signal was 8.1 upbm affinity estimate (log intensity, higher = more binding, comparable within an allelic series).

In the case of CCCAGAGG, the binding signal was 7.95 upbm affinity estimate (log intensity, higher = more binding, comparable within an allelic series).

On to GAAGCCGC, for which the binding signal was 8.12 upbm affinity estimate (log intensity, higher = more binding, comparable within an allelic series).

For the sequence ACCCATTA, the binding signal was 12.1 upbm affinity estimate (log intensity, higher = more binding, comparable within an allelic series).

As to ACCACGCC, the binding signal was 7.95 upbm affinity estimate (log intensity, higher = more binding, comparable within an allelic series).

With CTAATCGA, the binding signal is 11.6 upbm affinity estimate (log intensity, higher = more binding, comparable within an allelic series).

Take AAGTAAAC: the binding signal is 9.37 upbm affinity estimate (log intensity, higher = more binding, comparable within an allelic series).

CGATTAGC: the binding signal is 11.7 upbm affinity estimate (log intensity, higher = more binding, comparable within an allelic series).

With CACTGCGC, the binding signal is 8.04 upbm affinity estimate (log intensity, higher = more binding, comparable within an allelic series).

Consider GCTCCGCC, for which the binding signal is 8.31 upbm affinity estimate (log intensity, higher = more binding, comparable within an allelic series).

Consider ATTAGGTG, for which the binding signal was 10.8 upbm affinity estimate (log intensity, higher = more binding, comparable within an allelic series).

Turning to AATATTTG, the binding signal was 9.84 upbm affinity estimate (log intensity, higher = more binding, comparable within an allelic series).

Source of the values: publication PMC11006913.
